These results are taken from the supplement of paper PMC7366291.

What all share (conditions): 25 µM; exposure: 24-48 hpf
Assay [1] relates to Danio rerio Tg(wt1b:EGFP) embryo, pronephros. The experiment in a line: glomerular separation, fold change vs DMSO control; higher = glomeruli further apart (abnormal). Put shortly:
(§1)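 Every feature is expressed as a fold change relative to the averaged DMSO-treated embryos of the same day. The exposure ran from 24 to 48 hpf at 28.5°C, with dechorionated Tg(wt1b:EGFP) zebrafish embryos in HEPES-buffered E3 containing 0.003% PTU, 0.5% DMSO and 25 μM compound. Dorsal pronephros images taken in agarose-filled 96-well plates were reduced to maximum projections, on which 16 reference points were set by hand in Fiji for a macro to compute distances and angles. Values more than 2 SD from the feature mean were not used.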

Assay [2] shares this test system. The experiment in a line: glomerular width (mean of left and right), fold change vs DMSO control; higher = wider glomerulus. A digest of the protocol:
as §1

Assay [3] has the same test system. Nature of the assay: fraction of imaged embryos annotated as normal kidney; higher = less nephrotoxic; extreme values may be limits of the assay. Put shortly: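 Dechorionated Tg(wt1b:EGFP) zebrafish embryos were exposed in 12-well plates to 25 μM compound in 0.5% DMSO, 5 mM HEPES-buffered E3 with 0.003% PTU, from 24 to 48 hpf at 28.5°C. Tricaine-anaesthetised larvae were oriented dorsally in agarose-filled 96-well plates, and pronephroi were imaged by widefield fluorescence (470 nm, 10 z-slices). Each embryo was manually annotated from maximum projections. The read-out is the fraction of embryos per treatment assigned to the normal-kidney category.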

Assay [4] has the same test system. The experiment in a line: pronephric angle neck segment to proximal convoluted tubule (mean of left and right), fold change vs DMSO control; higher = larger pronephric angle. Put shortly:
as §1

Counter-ions that a name gives are not always drawn. ± gives the standard deviation or the standard deviation of the averaged measurements.

With `COc1ccc(OC)c(C(O)CNC(=O)CN)c1` (configuration not stated) [Midodrine hydrochloride], the glomerular separation in assay [1] is 0.483 ± 0.2. Further, in assay [2], the glomerular width came to 1.2 ± 0.062. Also, in assay [3], the “fraction of imaged embryos annotated as normal kidney” value (“fraction of imaged embryos annotated” for short) stood at 0.833. Moreover, the “pronephric angle neck segment” value in assay [4] is 0.765 ± 0.013.

In the case of `CC(C[N+](C)(C)C)OC(N)=O` (configuration not stated) [Bethanechol chloride], the glomerular separation in assay [1] was found to be 0.946 ± 0.32. Further, in assay [2], the glomerular width came to 1.023 ± 0.0027. For the same compound, the “fraction of imaged embryos annotated” value in assay [3] was 0.833. Further, the “pronephric angle neck segment” value in assay [4] came out at 0.998 ± 0.024.

Consider `C[C@]12CC[C@@H]3c4ccc(O)cc4C[C@@H](CCCCCCCCC[S+]([O-])CCCC(F)(F)C(F)(F)F)[C@H]3[C@@H]1CC[C@@H]2O` (some centres not stated) [Fulvestrant], for which the glomerular separation in assay [1] was found to be 1.22 ± 0.45. Further, in assay [2], the glomerular width is 0.963 ± 0.037. Moreover, the “fraction of imaged embryos annotated” value in assay [3] turned out to be 0.833. In assay [4], the “pronephric angle neck segment” value amounted to 0.874 ± 0.065.

As for `NC(=O)N1c2ccccc2C=Cc2ccccc21` [Carbamazepine], the glomerular separation in assay [1] amounted to 0.842 ± 0.19. In assay [2], this compound came in with a glomerular width of 0.99 ± 0.04. In addition, in assay [3], the “fraction of imaged embryos annotated” value came out at 0.667. Further, the “pronephric angle neck segment” value in assay [4] was 0.955 ± 0.025.

`Nc1ccc(S(=O)(=O)c2ccc(N)cc2)cc1` [Dapsone] yielded a glomerular separation in assay [1] of 1.08 ± 0.44. Moreover, the glomerular width in assay [2] was determined as 1.04 ± 0.077. In assay [3], the “fraction of imaged embryos annotated” value turned out to be 0.5. In assay [4], the “pronephric angle neck segment” value amounted to 1.14 ± 0.042.

For the compound `O=C1Cc2cc(CCN3CCN(c4nsc5ccccc45)CC3)c(Cl)cc2N1` [Ziprasidone  Hydrochloride], the glomerular separation in assay [1] was 1.5 ± 0.53. Moreover, the glomerular width in assay [2] was 1.03 ± 0.025. Also, the “fraction of imaged embryos annotated” value in assay [3] worked out at 0.833. For the same compound, the “pronephric angle neck segment” value in assay [4] came out at 1.05 ± 0.04.

In assay [1], `CCOc1ccc(Cc2nccc3cc(OCC)c(OCC)cc23)cc1OCC` [Ethaverine hydrochloride] yielded a glomerular separation of 0.975 ± 0.28. Besides, the glomerular width in assay [2] came out at 1.1 ± 0.081. In addition, the “fraction of imaged embryos annotated” value in assay [3] turned out to be 0.583. Moreover, in assay [4], the “pronephric angle neck segment” value was found to be 0.989 ± 0.061.

`Cc1nc2ccccn2c(=O)c1CCN1CCC(C(=O)c2ccc(F)cc2)CC1` [Pirenperone] had a glomerular separation in assay [1] of 0.831 ± 0.3. In assay [2], this compound displayed a glomerular width of 1.05 ± 0.037. Moreover, the “fraction of imaged embryos annotated” value in assay [3] worked out at 1. For the same compound, in assay [4], the “pronephric angle neck segment” value worked out at 0.924 ± 0.0096.

Consider `C[C@@H]1C[C@H]2[C@@H]3CCC4=CC(=O)C=C[C@]4(C)[C@@]3(Cl)[C@@H](O)C[C@]2(C)[C@@]1(OC(=O)c1ccco1)C(=O)CCl` [Mometasone furoate], for which the glomerular separation in assay [1] was 0.99 ± 0.37. The compound further came in with a glomerular width in assay [2] of 1.26 ± 0.082. The “fraction of imaged embryos annotated” value in assay [3] is 0.455. For the same compound, the “pronephric angle neck segment” value in assay [4] was determined as 0.993 ± 0.085.

`c1ccc2[nH]c(-c3cscn3)nc2c1` [Tiabendazole] gave a glomerular separation in assay [1] of 1.4 ± 0.65. Besides, the glomerular width in assay [2] stood at 1.01 ± 0.12. The “fraction of imaged embryos annotated” value in assay [3] was found to be 0.667. In addition, the “pronephric angle neck segment” value in assay [4] turned out to be 1.04 ± 0.02.

`COc1cc(N)c(Cl)cc1C(=O)NC1CCN(Cc2ccccc2)CC1` [Clebopride maleate] showed a glomerular separation in assay [1] of 0.962 ± 0.3. For the same compound, the glomerular width in assay [2] was 0.9245 ± 0.0057. Besides, the “fraction of imaged embryos annotated” value in assay [3] came out at 0.917. Further, the “pronephric angle neck segment” value in assay [4] was 0.912 ± 0.027.

In assay [1], `CC(=O)OCC(=O)[C@@]1(OC(C)=O)[C@@H](C)C[C@H]2[C@@H]3C[C@H](F)C4=CC(=O)C=C[C@]4(C)[C@@]3(F)[C@@H](O)C[C@@]21C` [Diflorasone Diacetate] gave a glomerular separation of 1.52 ± 0.52. The glomerular width in assay [2] was 1.32 ± 0.052. Moreover, the “fraction of imaged embryos annotated” value in assay [3] is 0.727. Further, the “pronephric angle neck segment” value in assay [4] came to 0.973 ± 0.059.

`CCN(CC)CCOc1ccc(C(=C(Cl)c2ccccc2)c2ccccc2)cc1` [Clomiphene citrate (Z,E)] returned a glomerular separation in assay [1] of 1.1 ± 0.41. This compound also had a glomerular width in assay [2] of 0.981 ± 0.019. In addition, the “fraction of imaged embryos annotated” value in assay [3] came to 0.75. Also, the “pronephric angle neck segment” value in assay [4] worked out at 0.974 ± 0.053.

Regarding `CCCC(=O)Nc1ccc(OCC(O)CNC(C)C)c(C(C)=O)c1` (configuration not stated) [Acebutolol hydrochloride], the glomerular separation in assay [1] is 1.43 ± 0.56. The compound further showed a glomerular width in assay [2] of 1.06 ± 0.075. In addition, in assay [3], the “fraction of imaged embryos annotated” value stood at 0.75. For the same compound, the “pronephric angle neck segment” value in assay [4] is 0.9596 ± 0.0066.

Regarding `CNC(=C[N+](=O)[O-])NCCSCc1csc(CN(C)C)n1` [Nizatidine], the glomerular separation in assay [1] came to 0.966 ± 0.41. In assay [2], this compound returned a glomerular width of 0.9023 ± 0.0037. For the same compound, in assay [3], the “fraction of imaged embryos annotated” value came out at 0.917. The “pronephric angle neck segment” value in assay [4] was 1.01 ± 0.043.

In assay [1], `CCCCNc1ccc(C(=O)OCCN(C)C)cc1` returned a glomerular separation of 1.01 ± 0.33. The same compound had a glomerular width in assay [2] of 0.959 ± 0.096. In assay [3], the “fraction of imaged embryos annotated” value turned out to be 0.833. Moreover, the “pronephric angle neck segment” value in assay [4] worked out at 1.057 ± 0.0014.

In the case of `C[C@@H](O)[C@H]1C(=O)N2C(C(=O)O)=C(SCCNC=N)C[C@H]12` [Imipenem], the glomerular separation in assay [1] is 0.805 ± 0.16. For the same compound, the glomerular width in assay [2] was determined as 1.091 ± 0.01. Moreover, in assay [3], the “fraction of imaged embryos annotated” value was found to be 1. Besides, in assay [4], the “pronephric angle neck segment” value was 0.951 ± 0.015.

Turning to `CC1(C)S[C@@H]2[C@H](NC(=O)[C@H](N)c3ccc(O)cc3)C(=O)N2[C@H]1C(=O)O` [Amoxicillin], in assay [1], the glomerular separation amounted to 1.13 ± 0.42. In addition, in assay [2], the glomerular width was 0.961 ± 0.046. Moreover, the “fraction of imaged embryos annotated” value in assay [3] worked out at 0.833. Further, in assay [4], the “pronephric angle neck segment” value turned out to be 1.04 ± 0.074.

The compound `Nc1ccc(/N=N/c2ccccc2)c(N)n1` [Phenazopyridine hydrochloride] showed a glomerular separation in assay [1] of 1.27 ± 0.52. The compound further gave a glomerular width in assay [2] of 0.979 ± 0.025. Moreover, in assay [3], the “fraction of imaged embryos annotated” value was found to be 0.583. Besides, in assay [4], the “pronephric angle neck segment” value is 1.101 ± 0.01.

On to `COc1cc(NS(=O)(=O)c2ccc(N)cc2)ncn1` [Sulfamonomethoxine], for which, in assay [1], the glomerular separation came out at 0.898 ± 0.44. Also, the glomerular width in assay [2] was 0.946 ± 0.055. The “fraction of imaged embryos annotated” value in assay [3] came out at 0.833. The “pronephric angle neck segment” value in assay [4] worked out at 0.927 ± 0.096.

In assay [1], `N=C(N)c1ccc(OCCCCCOc2ccc(C(=N)N)cc2)cc1` [Pentamidine isethionate] yielded a glomerular separation of 0.801 ± 0.21. In assay [2], this compound had a glomerular width of 0.99 ± 0.024. For the same compound, the “fraction of imaged embryos annotated” value in assay [3] was found to be 1. In assay [4], the “pronephric angle neck segment” value is 0.982 ± 0.02.

In assay [1], `CC[N+](CC)(CC)CCC(O)(c1ccccc1)C1CCCCC1` (configuration not stated) [Tridihexethyl chloride] had a glomerular separation of 1.14 ± 0.4. Also, the glomerular width in assay [2] is 0.925 ± 0.012. Besides, the “fraction of imaged embryos annotated” value in assay [3] was 0.818. Also, the “pronephric angle neck segment” value in assay [4] is 1.04 ± 0.026.

Regarding `COC(c1ccccc1)(c1ccccc1)[C@H](Oc1nc(C)cc(C)n1)C(=O)O` [Ambrisentan], in assay [1], the glomerular separation was 0.883 ± 0.35. Besides, the glomerular width in assay [2] turned out to be 0.873 ± 0.017. Further, the “fraction of imaged embryos annotated” value in assay [3] stood at 0.833. For the same compound, in assay [4], the “pronephric angle neck segment” value came out at 1.09 ± 0.018.

`CN1CCN(CCCN2c3ccccc3Sc3ccc(Cl)cc32)CC1` [Prochlorperazine dimaleate] displayed a glomerular separation in assay [1] of 1.05 ± 0.37. In assay [2], this compound had a glomerular width of 1.01 ± 0.033. Moreover, in assay [3], the “fraction of imaged embryos annotated” value amounted to 0.833. In addition, the “pronephric angle neck segment” value in assay [4] amounted to 1.02 ± 0.027.

As to `CC(=O)O[C@@]12CO[C@@H]1C[C@H](O)[C@@]1(C)C(=O)[C@H](O)C3=C(C)[C@@H](OC(=O)[C@H](O)[C@@H](NC(=O)OC(C)(C)C)c4ccccc4)C[C@@](O)([C@@H](OC(=O)c4ccccc4)[C@H]21)C3(C)C` [Docetaxel], the glomerular separation in assay [1] was found to be 1.11 ± 0.48. Moreover, the glomerular width in assay [2] was determined as 0.978 ± 0.051. Besides, in assay [3], the “fraction of imaged embryos annotated” value came out at 0.917. In addition, the “pronephric angle neck segment” value in assay [4] worked out at 1.007 ± 0.0081.

As for `N[C@H]1CONC1=O` [(S)-(-)-Cycloserine], in assay [1], the glomerular separation stood at 0.898 ± 0.5. In assay [2], this compound had a glomerular width of 0.892 ± 0.011. Moreover, the “fraction of imaged embryos annotated” value in assay [3] came to 0.5. Besides, in assay [4], the “pronephric angle neck segment” value turned out to be 1.025 ± 0.0084.

The compound `CCN(CC)CCOC(=O)C1(C2CCCCC2)CCCCC1` [Dicyclomine hydrochloride] returned a glomerular separation in assay [1] of 1.3 ± 0.41. Moreover, the glomerular width in assay [2] was found to be 1.12 ± 0.03. In assay [3], the “fraction of imaged embryos annotated” value was 0.727. Further, the “pronephric angle neck segment” value in assay [4] was determined as 1.16 ± 0.077.

In assay [1], `CNCC[C@@H](Oc1ccccc1C)c1ccccc1` [Tomoxetine hydrochloride] yielded a glomerular separation of 1.04 ± 0.55. Besides, the glomerular width in assay [2] was 0.979 ± 0.023. In addition, the “fraction of imaged embryos annotated” value in assay [3] was 0.75. Further, the “pronephric angle neck segment” value in assay [4] came out at 1 ± 0.022.
